Values without a mark were called inactive. Records with an inconclusive call do not appear. Activity calls are given as the source filed them. Unless noted, calls follow the shape of the dose curve; as a rule, active = well fitted curve in either direction with a large enough effect (not every such curve was filed as active); inconclusive = small, poorly fitted or top-dose-only effect, or another doubt; inactive = flat fitted curve, though single readings scatter.
Experiments:
[1] = biological target: Lysosomal acid glucosylceramidase (Homo sapiens) (UniProt P04062); assay: Glucocerebrosidase-p2 (AID 348; in the data active = potency below about 10 µM; also: potency is read from the fitted curve at half-maximal effect); conditions: purified GBA, blue fluorogenic substrate, 40 min
Summary of the method: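 Compounds titrated from 0.6 nM upwards against 0.2 nM enzyme in pH 5.9 citric acid/KH2PO4, taurocholate, tween-20; blue fluorogenic substrate 80 uM, 40 min room temperature, stopped and read Ex 365/Em 440 for AC50.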

[2] = AP1 Signaling Pathway (AID 357); conditions: ME-180 AP-1-bla reporter, EGF-induced, beta-lactamase ratio, 5 h; at 7.69 µM (top of the series) unless noted;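 also: ME-180 reporter cells stimulated with EGF at its EC50 level; % is scaled to controls: 0 for no effect and ±100 for the full control effect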
Summary of the method: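 AP-1-bla ME-180 cells, Opti-MEM + 0.5% dialyzed FBS, plated overnight 37 °C. Cpd titration + EC50 EGF, 5 h 37 °C. CCF4 2.5 h RT; ex 405, em 460/530 ratio → %activity, AC50.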

[3] = biological target: Cytochrome P450 1A2 (Homo sapiens) (UniProt P05177); assay: p450-cyp1a2 (AID 410; calls by dose curve; also: potency is read from the fitted curve at half-maximal effect;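 as to activity change, negative = inhibition: -100% = full effect of reference inhibitor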); conditions: recombinant CYP1A2, luciferin-ME demethylation, luminescence; series mostly up to 57 µM
Summary of the method: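 20nM CYP1A2 with 100uM Luciferin-ME (at Km) in 100mM KPO4; compound preincubated 10 min, NADPH regeneration added, 60 min at room temperature. Luciferin quantified by luminescence after detection reagent; normalized to 57 uM furafylline.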

[4] = Stat Signaling Pathway (AID 446); conditions: ME-180 SIE beta-lactamase reporter, IL-6 stimulated, 5 h; at 7.69 µM (top of the series) unless noted;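 also: ME-180 cervical cancer cells given 40 pM IL-6 alongside compound; SIE-controlled beta-lactamase reporter measured as 460/530 nm FRET emission ratio; % is scaled to controls: 0 for no effect and ±100 for the full control effect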
Summary of the method: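 Screening format detects activators and inhibitors alike: ME-180 SIE-bla cells stimulated at 40 pM IL-6 for 5 hrs with compound, then dual-emission beta-lactamase read at 405 nm excitation.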

[5] = biological target: Glucocorticoid receptor (Homo sapiens) (UniProt P04150); assay: GR-EFC Redistribution (AID 451; calls by dose curve; also: potency is read from the fitted curve at half-maximal effect); conditions: CHO-K1 GR-EFC translocation, beta-gal luminescence, 2 h
Summary of the method: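 CHO-K1 cells stably expressing nuclear-localized β-gal enzyme acceptor and GR fused C-terminally to the enzyme donor fragment; ligand-driven nuclear translocation restores β-gal by complementation. Compounds titrated up to 46 uM final, 2 h at 37 °C; luminescence read.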

[6] = biological target: Mitogen-activated protein kinase 10 (Mus musculus) (UniProt Q61831); assay: JNK3 AlphaScreen Assay (AID 530); conditions: JNK3 lysate, c-Jun phosphorylation; series mostly up to 57.1 µM;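 also: kinase came from lysate of stimulated human HepG2 cells; signal reports phosphorylation of biotinylated GST-cJun 1-79 at Ser73 with 10 µM ATP; % is scaled to controls: 0 for no effect and ±100 for the full control effect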
Summary of the method: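 Inhibitors reduce antibody binding to phosphorylated biotin-cJun, lowering AlphaScreen luminescence. Lysates from HepG2 cells pre-activated by IL-1beta plus TNF-alpha supplied JNK3; compounds were titrated.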

[7] = biological target: 3',5'-cyclic-AMP phosphodiesterase 4B (Homo sapiens) (UniProt Q07343); assay: qHTS Assay for Inhibitors of PDE-IV (AID 607; active = well fitted activation curve with a large enough effect in the main read-out, with a control signal flat, not every such curve was filed as active; also: % of control where 0% means no effect); conditions: HEK293 ACTOne CNG channel cells, membrane potential fluorescence; series mostly up to 22.9 µM
Summary of the method: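 The readout is membrane depolarisation from a cAMP-sensing CNG channel, detected with a potential dye at ex 535/em 590. Cells were HEK293-derived (endogenous PDE-IV) at 1000 cells/well, titrated up to 22.9 uM final.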

[8] = biological target: Cytochrome P450 3A4 (Homo sapiens) (UniProt P08684); assay: qHTS Assay for Activators of Cytochrome P450 3A4 (AID 885; active = well fitted curve in the direction sought with a large enough effect; an effect the other way counts as inactive or inconclusive; also: nearly all actives have a fitted effect of over 65% in size); conditions: recombinant CYP3A4, Luciferin-PPXE luminescence, 60 min; series mostly up to 57.1 µM
Summary of the method: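 Steps: enzyme/substrate mix dispensed; compound added, 10 min RT; NADPH regeneration solution added, 60 min RT; luciferin detection buffer stops reaction; 20 min later luminescence measured.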

[9] = biological target: Cytochrome P450 2D6 (Homo sapiens) (UniProt P10635); assay: qHTS Assay for Inhibitors and Substrates of Cytochrome P450 2D6 (AID 891; active = well fitted curve in the direction sought with a large enough effect; an effect the other way counts as inactive or inconclusive; also: potency is read from the fitted curve at half-maximal effect; nearly all actives have a fitted effect of over 60% in size); conditions: recombinant CYP2D6, luciferin-ME EGE luminescence; series mostly up to 57.1 µM
Summary of the method: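 Human CYP2D6 (5 nM) with 30 uM Luciferin-ME EGE (at Km) in 100 mM KPO4, compound preincubated 10 min, then NADPH regeneration system for 60 min at room temperature. Luciferin read by luminescence; normalized to 1.43 uM quinidine.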

[10] = Primary qHTS for small molecule stabilizers of the endoplasmic reticulum resident proteome: Secreted ER Calcium Modulated Protein (SERCaMP) assay (AID 1508630; active = well fitted curve in the direction sought with a large enough effect; an effect the other way counts as inactive or inconclusive; also: % is scaled to controls: 0 for no effect and ±100 for the full control effect); conditions: SH-SY5Y GLuc-SERCaMP (Gaussia luciferase released on ER calcium loss) secretion, thapsigargin, luminescence; series mostly up to 38.4 µM
Summary of the method: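 GLuc-SERCaMP-expressing SH-SY5Y cells, pretreated 16 h with compound, are challenged with thapsigargin to empty ER calcium stores; after 4 h, coelenterazine is added directly to the medium and luminescence is imaged.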

[11] = qHTS Assay for Identification of Small Molecule Agonists for Hypoxia Response Element Signaling Pathway (AID 914; active = well fitted activation curve with a large enough effect in the signal ratio, with a control signal flat, not every such curve was filed as active; the % refers to the signal ratio; also: potency is read from the fitted curve at half-maximal effect; as to activation: % of control where 0% means no effect); conditions: ME-180 (cervical carcinoma) HRE-bla reporter, beta-lactamase ratio, CoCl2, 17 h; activation: active compounds read high
Summary of the method: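 HRE-bla ME-180 cells, overnight plating in Opti-MEM with 0.5% dialyzed FBS; cpd titration + EC50 CoCl2, 17 h, 37 degrees Celsius; CCF4 2.5 h RT; 460/530 nm ratio; AC50.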

[12] = NFAT Signaling Pathway (AID 444); conditions: Jurkat NFAT-bla M1, carbachol, beta-lactamase ratio, 5 h; at 7.69 µM (top of the series) unless noted
Summary of the method: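 Jurkat cells carrying an NFAT-driven β-lactamase reporter and co-transfected muscarinic M1 receptor were treated with compound plus carbachol (1 uM final, an EC50 level) for 5 h at 37 °C. CCF4 loading followed for 1 h at RT; 460/530 nm ratio gave %activity.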

[13] = biological target: Glucocorticoid receptor (Homo sapiens) (UniProt P04150); assay: GR-GFP Redistribution (AID 450;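 active = compounds whose dose series gives a full or clear partial fitted curve of increased nuclear translocation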; also: potency is read from the fitted curve at half-maximal effect); conditions: U2OS GR-GFP nuclear translocation, laser cytometry, 2 h
[14] = Confirmation and Secondary Assay for Modulators of Hemoglobin Beta Chain Splicing at IVS2 705 locus (AID 930; active = well fitted curve in the direction sought with a large enough effect; an effect the other way counts as inactive or inconclusive;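 also: HeLa cells stably expressing the EGFP-705 splicing reporter; GFP fluorescence per well restored by corrected splicing of the IVS2-705 intron in EGFP; % of control where 0% means no effect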); conditions: HeLa EGFP-705 splicing reporter, GFP fluorescence, 48 h; series mostly up to 38.3 µM
Summary of the method: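 Read-out: total peak GFP fluorescence per well (488 nm excitation, 500-520 nm emission) by laser-scanning cytometry. Cells: HeLa EGFP-705 splicing reporter, 2 days compound exposure in Optimem/2% FCS.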

[15] = biological target: Cytochrome P450 2C9 (Homo sapiens) (UniProt P11712); assay: qHTS Assay for Inhibitors and Substrates of Cytochrome P450 2C9 (AID 883; active = well fitted curve in the direction sought with a large enough effect; an effect the other way counts as inactive or inconclusive; also: % is scaled to controls: 0 for no effect and ±100 for the full control effect; nearly all actives have a fitted effect of over 60% in size); conditions: recombinant CYP2C9, luciferin-H luminescence, 60 min; series mostly up to 57.1 µM
Summary of the method: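 A luminogenic readout tracked human CYP2C9 (10nM) converting deoxyluciferin (100uM, at KM) in 25mM KPO4 during 60 min at 37C with regenerated NADPH. Values normalized to 57uM sulphaphenazole as complete inhibition.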

3',5'-cyclic-AMP phosphodiesterase 4B (Homo sapiens), sequence (Q07343 whole entry, looked up): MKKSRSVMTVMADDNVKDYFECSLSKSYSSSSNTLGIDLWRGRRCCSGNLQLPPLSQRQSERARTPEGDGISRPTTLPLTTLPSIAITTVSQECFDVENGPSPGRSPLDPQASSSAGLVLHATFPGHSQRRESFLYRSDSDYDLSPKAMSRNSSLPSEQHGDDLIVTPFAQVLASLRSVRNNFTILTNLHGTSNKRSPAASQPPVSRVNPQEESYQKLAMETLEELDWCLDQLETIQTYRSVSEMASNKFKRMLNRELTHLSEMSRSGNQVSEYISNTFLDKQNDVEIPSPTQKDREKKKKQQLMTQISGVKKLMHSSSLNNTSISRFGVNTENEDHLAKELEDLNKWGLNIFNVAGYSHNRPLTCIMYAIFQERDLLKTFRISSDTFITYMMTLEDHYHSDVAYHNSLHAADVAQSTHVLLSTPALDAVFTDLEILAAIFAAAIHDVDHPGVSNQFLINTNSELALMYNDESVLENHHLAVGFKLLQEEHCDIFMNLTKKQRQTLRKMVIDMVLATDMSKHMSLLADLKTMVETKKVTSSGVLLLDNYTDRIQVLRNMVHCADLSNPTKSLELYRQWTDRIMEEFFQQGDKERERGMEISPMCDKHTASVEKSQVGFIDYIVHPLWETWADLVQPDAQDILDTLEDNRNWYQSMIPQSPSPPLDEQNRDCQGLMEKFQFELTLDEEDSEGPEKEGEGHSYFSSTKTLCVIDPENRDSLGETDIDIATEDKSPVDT
Glucocorticoid receptor (Homo sapiens), sequence (P04150 whole entry, looked up, the tested form may be a part): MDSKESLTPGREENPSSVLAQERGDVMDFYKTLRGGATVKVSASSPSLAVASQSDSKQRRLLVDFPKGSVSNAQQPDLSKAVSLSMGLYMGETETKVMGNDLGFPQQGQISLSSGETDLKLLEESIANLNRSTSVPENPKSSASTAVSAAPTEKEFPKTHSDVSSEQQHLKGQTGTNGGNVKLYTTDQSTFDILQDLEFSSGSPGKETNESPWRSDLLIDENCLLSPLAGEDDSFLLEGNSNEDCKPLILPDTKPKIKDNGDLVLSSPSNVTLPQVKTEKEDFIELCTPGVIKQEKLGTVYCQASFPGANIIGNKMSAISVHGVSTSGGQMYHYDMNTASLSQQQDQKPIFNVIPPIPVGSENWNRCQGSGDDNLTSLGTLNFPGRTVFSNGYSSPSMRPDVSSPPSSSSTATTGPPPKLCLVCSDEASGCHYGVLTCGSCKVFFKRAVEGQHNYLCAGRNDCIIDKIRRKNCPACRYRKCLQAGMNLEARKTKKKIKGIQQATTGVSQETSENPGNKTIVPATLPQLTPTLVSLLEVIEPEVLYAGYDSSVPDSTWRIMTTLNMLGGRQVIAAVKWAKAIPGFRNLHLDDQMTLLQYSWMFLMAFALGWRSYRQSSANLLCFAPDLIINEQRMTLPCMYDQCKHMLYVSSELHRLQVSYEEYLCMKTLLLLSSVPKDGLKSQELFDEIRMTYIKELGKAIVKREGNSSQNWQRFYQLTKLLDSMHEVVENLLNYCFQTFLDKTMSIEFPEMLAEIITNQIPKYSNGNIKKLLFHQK
Cytochrome P450 3A4 (Homo sapiens), sequence (P08684 whole entry, looked up): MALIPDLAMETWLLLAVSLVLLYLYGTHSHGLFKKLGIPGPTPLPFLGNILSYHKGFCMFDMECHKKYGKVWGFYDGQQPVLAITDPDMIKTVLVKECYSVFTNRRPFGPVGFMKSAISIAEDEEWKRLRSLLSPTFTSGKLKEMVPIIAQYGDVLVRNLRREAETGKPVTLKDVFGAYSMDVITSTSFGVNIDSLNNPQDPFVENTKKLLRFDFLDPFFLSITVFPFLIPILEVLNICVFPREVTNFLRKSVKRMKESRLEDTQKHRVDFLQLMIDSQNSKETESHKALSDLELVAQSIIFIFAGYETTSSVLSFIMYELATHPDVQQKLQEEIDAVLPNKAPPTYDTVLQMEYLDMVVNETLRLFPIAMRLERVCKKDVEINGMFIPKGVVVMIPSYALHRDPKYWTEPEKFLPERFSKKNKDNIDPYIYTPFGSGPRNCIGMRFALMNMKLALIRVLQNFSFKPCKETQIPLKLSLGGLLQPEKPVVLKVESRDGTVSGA
Lysosomal acid glucosylceramidase (Homo sapiens), sequence (P04062 whole entry, looked up): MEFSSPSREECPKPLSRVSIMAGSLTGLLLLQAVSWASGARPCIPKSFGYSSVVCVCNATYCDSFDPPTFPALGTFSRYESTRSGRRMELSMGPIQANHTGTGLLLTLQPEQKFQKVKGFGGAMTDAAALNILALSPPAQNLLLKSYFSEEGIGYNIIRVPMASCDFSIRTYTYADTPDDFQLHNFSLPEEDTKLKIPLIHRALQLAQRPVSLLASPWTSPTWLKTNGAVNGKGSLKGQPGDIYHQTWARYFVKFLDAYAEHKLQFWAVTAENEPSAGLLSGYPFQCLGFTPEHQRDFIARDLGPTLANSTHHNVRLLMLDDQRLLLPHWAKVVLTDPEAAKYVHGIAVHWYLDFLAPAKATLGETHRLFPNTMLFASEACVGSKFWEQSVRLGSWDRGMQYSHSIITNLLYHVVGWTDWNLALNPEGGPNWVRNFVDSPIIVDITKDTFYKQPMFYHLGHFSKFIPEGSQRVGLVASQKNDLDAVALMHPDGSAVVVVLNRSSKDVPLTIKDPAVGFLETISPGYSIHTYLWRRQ
Cytochrome P450 1A2 (Homo sapiens), sequence (P05177 whole entry, looked up): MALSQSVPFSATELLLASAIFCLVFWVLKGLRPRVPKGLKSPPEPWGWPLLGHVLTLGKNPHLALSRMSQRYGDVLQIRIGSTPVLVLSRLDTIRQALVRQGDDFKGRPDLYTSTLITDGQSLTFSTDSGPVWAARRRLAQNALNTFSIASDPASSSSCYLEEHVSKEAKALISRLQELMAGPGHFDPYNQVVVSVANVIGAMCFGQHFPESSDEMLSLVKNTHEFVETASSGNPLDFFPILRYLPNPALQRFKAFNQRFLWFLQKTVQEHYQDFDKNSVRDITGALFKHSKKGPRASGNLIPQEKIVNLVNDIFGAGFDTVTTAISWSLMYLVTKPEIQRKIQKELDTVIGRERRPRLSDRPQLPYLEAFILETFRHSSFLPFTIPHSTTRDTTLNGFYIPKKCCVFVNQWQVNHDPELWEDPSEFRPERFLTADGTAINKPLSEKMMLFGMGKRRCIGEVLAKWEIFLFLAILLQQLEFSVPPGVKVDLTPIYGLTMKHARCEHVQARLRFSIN
Cytochrome P450 2D6 (Homo sapiens), sequence (P10635 whole entry, looked up): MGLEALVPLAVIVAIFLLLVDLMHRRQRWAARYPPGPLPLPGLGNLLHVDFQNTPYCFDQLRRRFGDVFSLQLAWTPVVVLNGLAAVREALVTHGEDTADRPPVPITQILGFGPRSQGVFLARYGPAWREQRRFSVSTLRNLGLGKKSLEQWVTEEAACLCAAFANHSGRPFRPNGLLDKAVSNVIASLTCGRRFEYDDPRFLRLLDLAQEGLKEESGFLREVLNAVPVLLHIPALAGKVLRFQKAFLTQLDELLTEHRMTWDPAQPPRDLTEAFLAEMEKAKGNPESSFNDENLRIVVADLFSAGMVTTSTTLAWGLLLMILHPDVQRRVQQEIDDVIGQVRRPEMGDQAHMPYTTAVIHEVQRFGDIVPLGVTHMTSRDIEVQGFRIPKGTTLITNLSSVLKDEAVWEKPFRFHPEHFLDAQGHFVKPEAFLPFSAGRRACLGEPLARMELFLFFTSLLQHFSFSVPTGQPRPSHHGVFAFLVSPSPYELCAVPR
Cytochrome P450 2C9 (Homo sapiens), sequence (P11712 whole entry, looked up): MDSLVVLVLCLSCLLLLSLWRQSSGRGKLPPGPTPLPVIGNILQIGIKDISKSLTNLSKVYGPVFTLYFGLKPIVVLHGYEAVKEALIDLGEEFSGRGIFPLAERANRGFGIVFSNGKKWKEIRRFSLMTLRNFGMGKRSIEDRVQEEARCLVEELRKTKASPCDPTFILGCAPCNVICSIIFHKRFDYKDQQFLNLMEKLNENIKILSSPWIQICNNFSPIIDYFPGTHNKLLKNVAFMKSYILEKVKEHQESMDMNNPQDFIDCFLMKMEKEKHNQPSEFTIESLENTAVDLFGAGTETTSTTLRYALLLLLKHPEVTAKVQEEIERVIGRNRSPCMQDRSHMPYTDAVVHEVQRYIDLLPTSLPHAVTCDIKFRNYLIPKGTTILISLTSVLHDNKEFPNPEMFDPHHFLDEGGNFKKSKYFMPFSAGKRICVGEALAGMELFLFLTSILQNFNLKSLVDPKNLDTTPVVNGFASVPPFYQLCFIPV

Row | SMILES | Potency [1] | activity change, negative = inhibition [2] [%] | Potency [3] | activity, negative = inhibition [4] [%] | Potency [5] [µM] | Potency [6] | Potency [7] | Potency [8] | Potency [9] | outcome [10] | activation [11] [%] | activity change, negative = inhibition [12] [%] | Potency [13] [µM] | Potency [11] | outcome [14] | Potency [15]
1 | O=C(c1cnccn1)N1CCC2(CCCN(Cc3nccs3)C2)CC1 | > 11.4 µM | -20.7 | 15.8 µM (active) | -4.76 | > 46 | inactive | inactive | inactive | 7.94 µM (active) | inactive |  |  |  |  |  | 
2 | O=C(c1ccco1)N1CCC2(CCCN(Cc3ccccc3)C2)CC1 | > 11.4 µM | -8.21 | inactive | 10.9 | > 46 | inactive | inactive | inactive |  | inactive | 3.78 |  |  |  |  | 
3 | COc1cccc(Cn2c(=O)c(C)nc3cnc(Oc4ccccc4)nc32)c1 | > 11.4 µM | -12.2 |  | -2.47 | > 46 | inactive |  |  |  | inactive |  | -3.17 | > 9.22 |  |  | 
4 | COc1ccc(Oc2ncc3ncc(=O)n(CCC#N)c3n2)cc1 | > 11.4 µM | -11.3 |  | -8.02 | > 46 | inactive |  |  |  | inactive |  | -5.59 | > 9.22 |  |  | 
5 | COc1cccc(Cn2c(=O)cnc3cnc(N4CCOCC4)nc32)c1 | > 11.4 µM | -21.3 |  | -11 | > 46 | inactive |  |  |  | inactive |  | -0.938 | > 9.22 |  |  | 
6 | COc1ccc(-c2nc3cnc(N4CCN(C)CC4)nc3n(CCC#N)c2=O)cc1 | > 11.4 µM | 23.4 | inactive |  | > 46 | inactive | inactive | inactive |  | inactive |  |  | > 9.22 | 3.16 µM (active) |  | 
7 | CN(C)c1ccc(-c2nc(NC3CCNCC3)c3ccccc3n2)cc1 | 7.09 µM (active) | 4.91 | 15.8 µM (active) |  | > 46 | inactive | inactive | inactive |  | inactive |  |  | > 46 |  | inactive | 
8 | CC(=O)N1CCC[C@@]2(CCN(c3ccccc3)C2)C1 | > 11.4 µM | -11 | inactive | -6.46 | > 46 | inactive | inactive | inactive |  | inactive |  |  |  |  |  | 
9 | COCCn1c(=O)c(C)nc2cnc(OCc3ccccc3)nc21 | > 11.4 µM | -16.6 |  | -9.48 | > 46 | inactive | inactive |  |  | inactive |  | -3.44 | > 9.22 |  |  | 
10 | O=C(Nc1ccccc1)N1CC2(CCN(C(=O)c3cc(C(F)(F)F)cc(C(F)(F)F)c3)CC2)C1 | > 11.4 µM | 12.7 | inactive |  | > 46 | inactive | inactive |  |  | inactive |  |  |  |  |  | inactive
11 | COC(=O)N1CCC2(CCCN(Cc3ccccc3)C2)CC1 | > 11.4 µM | -5.44 | inactive | 2.77 | > 46 | inactive | inactive |  |  | inactive | 3.12 |  |  |  |  | 
12 | N#Cc1cccc(NC(=O)N2CCCC3(CCN(C(=O)c4cc(C(F)(F)F)cc(C(F)(F)F)c4)CC3)C2)c1 | > 11.4 µM | -21.5 | 6.31 µM (active) | -13.7 | > 46 | inactive |  |  |  | inactive | -10.4 |  |  |  |  | 
13 | COc1ccc(Oc2ncc3nc(C)c(=O)n(CCc4ccccc4)c3n2)cc1 | > 11.4 µM | 18.2 |  | 2.93 | > 46 | inactive |  |  |  | inactive |  | 0.509 | > 9.22 |  |  | 
14 | COc1cccc(Cn2c(=O)c(-c3cccs3)nc3cnc(Nc4ccccc4)nc32)c1 | > 11.4 µM | -5.18 |  | -0.21 | > 46 | inactive | inactive |  |  | inactive |  | -18.8 | > 9.22 |  |  | 
15 | COc1ncc2nc(C)c(=O)n(C[C@H]3CCCO3)c2n1 | > 11.4 µM | -6.08 |  | -2.46 | > 46 | inactive | inactive |  |  | inactive |  | -9.08 | > 9.22 |  |  | 
16 | COc1ncc2nc(-c3ccc(Cl)cc3)c(=O)n(CCc3ccccc3)c2n1 | > 11.4 µM | -3.59 |  | 1.11 | > 46 | inactive | inactive |  |  | inactive |  | -9.46 | > 9.22 |  |  | 
